ChEMBL document CHEMBL3988442, “University of Dundee, Small-Polar-MMV Screening Library” (2021)
For some of these results: Results with a measured potency or affinity are listed apart.

How the values were obtained:
Design in all cases: scale not given: direction of the effect not stated beside the values
[1] = biological target: Protein translocase subunit SecA (Escherichia coli (strain K12)) (UniProt P10408); assay: Assay to Identify E. coli SecA ATPase Inhibitors; format: functional; settings: 30 µM
[2] = biological target: T1, Ubiquitin-activating enzyme e1, putative (Leishmania donovani (strain BPK282A1)) (UniProt E9BSI1); assay: Leishmania donovani Ubiquitin Activating Enzyme (LdE1); format: functional; settings: 30 µM
T1 sequence (whole entry): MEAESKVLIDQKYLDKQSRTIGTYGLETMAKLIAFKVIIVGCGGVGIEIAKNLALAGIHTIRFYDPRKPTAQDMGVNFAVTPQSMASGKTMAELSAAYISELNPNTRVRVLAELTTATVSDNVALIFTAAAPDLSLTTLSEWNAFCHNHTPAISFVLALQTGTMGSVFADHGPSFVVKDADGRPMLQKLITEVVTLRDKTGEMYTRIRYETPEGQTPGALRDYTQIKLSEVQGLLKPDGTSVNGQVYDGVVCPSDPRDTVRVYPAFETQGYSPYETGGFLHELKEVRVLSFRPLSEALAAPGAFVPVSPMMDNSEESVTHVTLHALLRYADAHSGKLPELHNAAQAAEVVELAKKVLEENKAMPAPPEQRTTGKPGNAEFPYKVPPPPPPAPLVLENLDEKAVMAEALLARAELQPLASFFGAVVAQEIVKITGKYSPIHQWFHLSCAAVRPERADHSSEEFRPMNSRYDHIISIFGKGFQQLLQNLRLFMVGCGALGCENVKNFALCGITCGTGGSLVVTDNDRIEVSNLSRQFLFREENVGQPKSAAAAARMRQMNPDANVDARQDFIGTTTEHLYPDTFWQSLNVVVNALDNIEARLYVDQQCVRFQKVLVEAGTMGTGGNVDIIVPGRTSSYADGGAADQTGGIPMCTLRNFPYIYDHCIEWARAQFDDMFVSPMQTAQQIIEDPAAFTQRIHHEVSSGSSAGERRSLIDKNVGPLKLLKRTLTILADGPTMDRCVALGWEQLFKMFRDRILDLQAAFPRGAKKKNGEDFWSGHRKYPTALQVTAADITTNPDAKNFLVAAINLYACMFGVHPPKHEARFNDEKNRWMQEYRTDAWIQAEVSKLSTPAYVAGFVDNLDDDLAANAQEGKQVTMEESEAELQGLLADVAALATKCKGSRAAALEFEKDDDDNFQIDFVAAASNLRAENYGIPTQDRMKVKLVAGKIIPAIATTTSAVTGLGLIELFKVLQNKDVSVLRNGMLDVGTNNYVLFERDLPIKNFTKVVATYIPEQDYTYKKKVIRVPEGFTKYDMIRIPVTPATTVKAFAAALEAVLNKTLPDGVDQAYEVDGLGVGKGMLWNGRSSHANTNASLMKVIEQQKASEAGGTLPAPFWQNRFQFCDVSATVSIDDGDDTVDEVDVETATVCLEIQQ

[3] = biological target: AMP-activated protein kinase, AMPK (Homo sapiens) (UniProt P54646+O43741+P54619+Q9UGJ0+Q9Y478+Q13131+Q9UGI9); assay: AMP-dependent Kinase enzyme assay. An in vitro enzyme assay that detects ADP turnover that is directly proportional to AMPK activity. This uses naive AMPK that is activated during the assay with MK-8722; format: functional; settings: 30 µM
[4] = biological target: Sialic acid-binding Ig-like lectin 9 (Homo sapiens) (UniProt Q9Y336); assay: Hs-Siglec9 ALPHAscreen SOP 20170721; settings: 10 µM
[5] = test system: Trypanosoma cruzi; assay: Trypanosoma cruzi phosphomannomutase and mannose-1-phosphate guanylyltransferase assay; format: functional; settings: 10 µM
[6] = biological target: T2, Arginase-2, mitochondrial (Homo sapiens) (UniProt P78540); assay: in vitro enzyme assay to detect the production of urea directly proportional to the activity of Arginase II; format: functional; settings: 33.3 µM; also: in the data most compounds retested in dose-response had high values
T2 sequence (whole entry): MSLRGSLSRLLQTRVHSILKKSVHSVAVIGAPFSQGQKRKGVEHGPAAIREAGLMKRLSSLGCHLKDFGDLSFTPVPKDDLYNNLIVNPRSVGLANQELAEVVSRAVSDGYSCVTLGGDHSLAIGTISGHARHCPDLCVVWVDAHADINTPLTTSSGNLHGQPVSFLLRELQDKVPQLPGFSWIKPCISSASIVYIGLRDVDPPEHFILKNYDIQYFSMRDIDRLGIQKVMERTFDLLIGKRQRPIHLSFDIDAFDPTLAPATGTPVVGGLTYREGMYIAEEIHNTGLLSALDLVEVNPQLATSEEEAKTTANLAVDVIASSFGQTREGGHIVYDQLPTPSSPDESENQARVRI

[7] = biological target: T3, Proteasome subunit beta (Trypanosoma cruzi) (UniProt O96673); assay: Trypanosoma cruzi proteasome chymotrypsin-like activity (TcProtChymo) assay.; also: in the data most compounds retested in dose-response had high values; format: functional; settings: 9.37 µM
T3 sequence (whole entry): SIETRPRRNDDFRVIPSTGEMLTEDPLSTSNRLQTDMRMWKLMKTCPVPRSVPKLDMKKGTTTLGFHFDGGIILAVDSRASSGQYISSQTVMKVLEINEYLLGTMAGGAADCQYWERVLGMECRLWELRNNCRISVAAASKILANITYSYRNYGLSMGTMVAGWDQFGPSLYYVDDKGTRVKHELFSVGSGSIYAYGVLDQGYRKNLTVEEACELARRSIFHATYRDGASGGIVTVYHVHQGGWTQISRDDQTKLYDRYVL

[8] = organism: Homo sapiens; assay: To identify inhibition of the IFN signalling (Jak-Stat) pathway via expression of an eGFP reporter gene under the control of an IFN-stimulated response element (ISRE) containing MxA promoter.; format: functional; settings: 30 µM
[9] = biological target: T4, Tyrosyl-tRNA synthetase, putative (Trypanosoma cruzi (strain CL Brener)) (UniProt Q4DSP6); assay: Trypanosoma cruzi tyrosyl tRNA synthetase (TcYRS) _High Tyrosine SOP; format: functional; settings: 30 µM; also: in the data most compounds retested in dose-response had high values
T4 sequence (whole entry): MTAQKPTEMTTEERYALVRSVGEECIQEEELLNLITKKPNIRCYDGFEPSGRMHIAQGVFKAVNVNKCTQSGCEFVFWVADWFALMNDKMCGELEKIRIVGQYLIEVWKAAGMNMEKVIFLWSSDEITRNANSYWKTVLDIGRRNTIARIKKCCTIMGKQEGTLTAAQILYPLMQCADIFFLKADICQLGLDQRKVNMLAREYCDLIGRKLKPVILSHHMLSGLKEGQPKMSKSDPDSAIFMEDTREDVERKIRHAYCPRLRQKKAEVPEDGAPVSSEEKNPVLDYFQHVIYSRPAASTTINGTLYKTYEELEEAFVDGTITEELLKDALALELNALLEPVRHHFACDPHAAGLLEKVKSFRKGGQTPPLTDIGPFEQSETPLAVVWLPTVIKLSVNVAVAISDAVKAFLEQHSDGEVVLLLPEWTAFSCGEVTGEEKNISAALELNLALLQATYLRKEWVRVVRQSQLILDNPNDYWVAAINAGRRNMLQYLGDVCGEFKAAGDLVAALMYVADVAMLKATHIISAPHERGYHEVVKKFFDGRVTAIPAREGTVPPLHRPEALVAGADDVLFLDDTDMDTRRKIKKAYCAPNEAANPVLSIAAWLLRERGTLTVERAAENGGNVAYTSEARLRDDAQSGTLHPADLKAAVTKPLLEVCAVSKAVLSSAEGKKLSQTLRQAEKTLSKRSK

[10] = biological target: T4, Tyrosyl-tRNA synthetase, putative (Trypanosoma cruzi (strain CL Brener)); assay: Trypanosoma cruzi tyrosyl tRNA synthetase (TcYRS) SOP; format: functional; settings: 30 µM
[11] = biological target: Chromo domain-containing protein 1 (Saccharomyces cerevisiae (strain ATCC 204508 / S288c) (Baker's yeast)) (UniProt P32657); assay: ScCHD-1 Enzyme Inhibition Assay; format: functional; settings: 30 µM; also: in the data most compounds retested in dose-response had high values
Chain of Chromo domain-containing protein 1 (Saccharomyces cerevisiae (strain ATCC 204508 / S288c) (Baker's yeast)) (P32657 whole entry, the tested form may be a part): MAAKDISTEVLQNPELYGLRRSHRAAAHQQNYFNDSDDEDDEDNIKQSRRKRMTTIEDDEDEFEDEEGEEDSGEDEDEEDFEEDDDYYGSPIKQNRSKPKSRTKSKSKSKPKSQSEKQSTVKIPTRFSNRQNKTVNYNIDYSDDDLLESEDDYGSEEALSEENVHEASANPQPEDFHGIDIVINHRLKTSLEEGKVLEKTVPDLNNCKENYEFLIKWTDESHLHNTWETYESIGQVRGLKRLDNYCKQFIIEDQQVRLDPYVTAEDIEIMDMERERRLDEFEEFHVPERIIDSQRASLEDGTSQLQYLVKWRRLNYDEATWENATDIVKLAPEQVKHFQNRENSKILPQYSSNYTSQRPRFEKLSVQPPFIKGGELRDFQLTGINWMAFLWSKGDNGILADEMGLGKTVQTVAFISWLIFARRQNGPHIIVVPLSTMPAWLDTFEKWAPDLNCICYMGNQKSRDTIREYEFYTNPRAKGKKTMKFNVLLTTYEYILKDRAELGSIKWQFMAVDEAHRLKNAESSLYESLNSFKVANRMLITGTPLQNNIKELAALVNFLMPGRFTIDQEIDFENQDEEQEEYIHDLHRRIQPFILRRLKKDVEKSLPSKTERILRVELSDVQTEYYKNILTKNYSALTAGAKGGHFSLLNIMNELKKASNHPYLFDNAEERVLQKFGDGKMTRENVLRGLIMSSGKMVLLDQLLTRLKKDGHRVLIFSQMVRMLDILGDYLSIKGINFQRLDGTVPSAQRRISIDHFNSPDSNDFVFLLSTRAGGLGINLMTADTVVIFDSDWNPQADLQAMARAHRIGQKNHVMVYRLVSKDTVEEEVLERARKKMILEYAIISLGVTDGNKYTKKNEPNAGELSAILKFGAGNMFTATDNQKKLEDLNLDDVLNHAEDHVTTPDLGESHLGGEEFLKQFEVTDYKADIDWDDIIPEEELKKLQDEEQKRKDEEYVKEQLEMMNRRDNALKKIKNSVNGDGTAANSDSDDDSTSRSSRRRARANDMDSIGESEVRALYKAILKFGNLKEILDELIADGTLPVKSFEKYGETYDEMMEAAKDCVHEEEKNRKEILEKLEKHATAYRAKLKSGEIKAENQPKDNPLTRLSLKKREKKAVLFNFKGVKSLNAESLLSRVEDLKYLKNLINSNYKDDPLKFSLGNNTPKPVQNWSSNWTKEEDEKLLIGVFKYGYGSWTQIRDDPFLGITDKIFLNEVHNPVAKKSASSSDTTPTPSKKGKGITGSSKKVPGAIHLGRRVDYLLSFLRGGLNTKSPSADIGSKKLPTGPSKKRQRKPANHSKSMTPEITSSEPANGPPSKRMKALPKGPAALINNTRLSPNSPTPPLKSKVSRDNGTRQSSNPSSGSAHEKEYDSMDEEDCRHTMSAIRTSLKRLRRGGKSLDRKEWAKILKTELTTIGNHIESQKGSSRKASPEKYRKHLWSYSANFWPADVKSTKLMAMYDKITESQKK

Chain of Sialic acid-binding Ig-like lectin 9 (Homo sapiens) (Q9Y336 whole entry): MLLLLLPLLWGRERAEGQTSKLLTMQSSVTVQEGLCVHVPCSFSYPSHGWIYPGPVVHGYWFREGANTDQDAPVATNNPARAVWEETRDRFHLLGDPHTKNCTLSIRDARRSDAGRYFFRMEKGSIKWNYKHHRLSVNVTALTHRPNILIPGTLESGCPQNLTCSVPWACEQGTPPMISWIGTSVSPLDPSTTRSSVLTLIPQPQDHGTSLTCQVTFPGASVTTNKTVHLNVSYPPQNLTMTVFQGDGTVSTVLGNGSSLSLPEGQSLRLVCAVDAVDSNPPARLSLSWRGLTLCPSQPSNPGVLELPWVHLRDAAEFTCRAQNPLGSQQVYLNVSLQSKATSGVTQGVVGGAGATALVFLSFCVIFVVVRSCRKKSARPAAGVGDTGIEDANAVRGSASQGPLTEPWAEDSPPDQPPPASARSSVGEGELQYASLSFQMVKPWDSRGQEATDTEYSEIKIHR
Chain of Protein translocase subunit SecA (Escherichia coli (strain K12)) (P10408 whole entry): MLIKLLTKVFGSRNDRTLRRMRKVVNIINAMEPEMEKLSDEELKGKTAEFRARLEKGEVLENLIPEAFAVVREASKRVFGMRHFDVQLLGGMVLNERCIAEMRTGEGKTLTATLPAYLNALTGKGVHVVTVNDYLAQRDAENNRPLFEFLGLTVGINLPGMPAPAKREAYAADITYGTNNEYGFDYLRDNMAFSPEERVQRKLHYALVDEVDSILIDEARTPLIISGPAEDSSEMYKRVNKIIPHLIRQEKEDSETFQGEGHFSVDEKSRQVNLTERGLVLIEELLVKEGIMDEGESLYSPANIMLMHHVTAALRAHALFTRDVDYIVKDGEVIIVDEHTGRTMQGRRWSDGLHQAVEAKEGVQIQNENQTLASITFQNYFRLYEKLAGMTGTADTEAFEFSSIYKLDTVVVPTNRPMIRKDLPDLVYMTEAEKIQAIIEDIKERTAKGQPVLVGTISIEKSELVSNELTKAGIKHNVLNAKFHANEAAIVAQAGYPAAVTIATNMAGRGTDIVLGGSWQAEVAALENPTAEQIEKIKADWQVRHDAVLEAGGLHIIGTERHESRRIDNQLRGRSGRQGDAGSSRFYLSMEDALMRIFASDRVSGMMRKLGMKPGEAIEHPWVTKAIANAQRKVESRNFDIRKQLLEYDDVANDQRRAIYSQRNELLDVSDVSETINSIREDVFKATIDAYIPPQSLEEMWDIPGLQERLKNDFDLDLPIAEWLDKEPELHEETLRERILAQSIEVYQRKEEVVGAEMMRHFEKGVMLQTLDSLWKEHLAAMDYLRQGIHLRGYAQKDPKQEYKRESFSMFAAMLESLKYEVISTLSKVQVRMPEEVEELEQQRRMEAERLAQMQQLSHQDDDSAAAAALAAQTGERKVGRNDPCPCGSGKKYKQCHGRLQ

Row | SMILES | Percent Effect [1] | Percent Effect [2] | Percent Effect [3] | Percent Effect [4] | Percent Effect [5] | Percent Effect [6] | Percent Effect [7] | Percent Effect [8] | Percent Effect [9] | Percent Effect [10] | Percent Effect [11]
1 | CCc1[nH]ncc1C(=O)N1CCCN(Cc2cnn(C(C)C)c2)CC1 | -1.61% | 29.7% | -18.5% | -5.54% | 4.62% | -18% | 18.7% | 24.4% | 3.45% | 13.6% | -9.88%
2 | Cc1n[nH]c(C)c1NC(=O)CN1CCn2c(nnc2C(C)C)C1 | -0.613% | 2.6% | 7.19% | 2.99% | 2.06% | 2.74% | 5.42% | -7.56% | 0% | 0% | -16.6%
3 | CC(C)c1noc(CCCC(=O)N2CCC(Cc3cccnc3)CC2)n1 | 1.54% | -2.53% | 1.06% | 8.41% | -6.14% | 4.18% | -2.05% | 16.4% | 0.493% | -3.8% | -3.44%
4 | Cn1ccnc1-c1cccc(NC(=O)NCCN2CCOCC2)c1 | -4.99% | 15.3% | -5.8% | 16.5% | 4.57% | 16.3% | 10.9% | 9.44% | 5.26% | 10.3% | -4.33%
5 | Cn1cc(CN2CC[C@H](O)[C@@H]2Cc2ccncc2)cn1 | -8.41% | 5.41% | -33.1% | -9.45% | -0.293% | -0.955% | 1.66% | 26.4% | -1.08% | -2.56% | 3.16%
6 | CN1CCN(Cc2cn3c(n2)CN(C(=O)N2CCOCC2)CC3)CC1 | -6.56% | 5.2% | 1.33% | 22.1% | 3.25% | -5.52% | 0.499% | -12.5% | 4.3% | 11.1% | 0.336%
7 | O=C(NCCn1ccc(-c2ccncc2)n1)c1ccncc1 | -1.85% | 5.48% | -0.372% | 8.72% | 1.57% | -0.455% | 9.58% | 2.43% | 2.15% | 2.5% | -2.37%
8 | Cn1ccnc1N1CCN(C(=O)Cc2ccc(F)cc2)CC1 | -3.69% | 13% | 5.01% | 3.61% | 2.86% | 0.645% | 17.6% | 14.3% | 6.35% | 11.5% | -9.3%
9 | c1coc(-c2noc(CN3CCCC(Cn4cncn4)C3)n2)c1 (stereo not given) | -6.64% | 7.59% | -3.53% | 4.26% | 6.14% | -3.04% | 2.05% | 3.63% | -1.48% | 11.4% | -5.56%
10 | CCn1nnc2c1C(COC)CN(Cc1cccs1)C2 (stereo not given) | -2.49% | 5.41% | 4.39% | 6.4% | 4.69% | 1.67% | 12.3% | -4.92% | 4.95% | 8.54% | -4.09%
11 | Cc1ccc(CN2CCn3cc(CN(C)Cc4ccco4)nc3C2)o1 | -4.77% | 15.6% | -9.82% | 2.5% | 7.2% | -9.68% | 16.2% | 7.34% | 4.23% | 11.5% | -10.4%
12 | CC(O)CN1CCN(C(=O)CN(C)c2ccc(Cl)cn2)CC1 (stereo not given) | -0.0278% | -2.7% | -4.09% | 7.01% | -1.93% | -2.38% | 14.8% | 14.1% | 4.76% | 7.32% | -3.67%
13 | COCCCNC(=O)N1CCCC(c2nncn2C)C1 (stereo not given) | -5.16% | 2.63% | -3.92% | 8.87% | -3.46% | 0.36% | 7.87% | 5.55% | 0.493% | -6.17% | 2.53%
14 | Cc1nc(CNC(=O)NCCc2ccc(N(C)C)cc2)cs1 | -4.53% | 10.8% | 6.12% | 13.5% | 1.23% | -5.61% | -1.98% | -15.3% | 9.36% | 18.5% | -10.4%
15 | CN(C)CC(=O)N1Cc2nc(C(=O)NCc3ccncc3)oc2C1 | -0.101% | 13.3% | -4.75% | 4% | 3.86% | -49.3% | 14.4% | -9.53% | 0% | 20% | -6.75%
16 | Cc1cc(-c2cnc(NC3CCCC3)nc2-c2ccoc2C)on1 | -2.76% | 14.9% | 65.2% | 4.01% | 0.395% | -0.696% | 5.77% | 14.7% | 6.45% | 3.9% | -16%
17 | CN(C)c1cncc(C2CCN(C(=O)CO)CC2)n1 | -3.4% | 6.76% | 7.38% | 5.95% | 0.198% | 2.55% | 10.8% | 22% | 4.3% | 9.09% | -10.6%
18 | O=C(NCCCNCC1CNc2ccnn2C1)c1ccccc1 (stereo not given) | 0.663% | 2.7% | -9.29% | -3.11% | 0.193% | 4.29% | 16.6% | 9.18% | 5.82% | 14.6% | -3.29%
19 | CNC(=O)c1cc2c(nc1NCC1CC1)CCN(c1ccncn1)CC2 | -4.02% | 1.33% | 11.9% | 4.48% | -1.57% | -4.05% | 9.61% | 35.2% | 1.06% | 0% | -5.29%
20 | Cc1ccc2cc(C3(O)CCN(C(=O)CN4CCCC4)CC3)ccc2n1 | -2.77% | -1.39% | -1.64% | -0.537% | -4.96% | 3.53% | 11.9% | 4.91% | 2.1% | 5.13% | 0.856%
